This passage reports growth results from PubChem BioAssay (NCI).

Experiment in all cases: NCI-60 one-dose screen, 48 h (100 = growth as untreated, 0 = no growth, -100 = all killed)
Conditions in all cases: 10 µM unless noted

The test system of assay [1] is HCT-15 colon.
Assay [2] relates to HT29 colon.
In assay [3] the test system is SNB-75 CNS.
The subject of assay [4] is U251 CNS.
Assay [5] deals with PC-3 prostate.
Assay [6] has as its system SK-MEL-5 melanoma.
Assay [7] deals with UACC-62 melanoma.
Assay [8] relates to LOX IMVI melanoma.
In assay [9] the test system is SK-MEL-28 melanoma.
Assay [10] deals with SK-MEL-2 melanoma.
In assay [11] the test system is SN12C renal.
Assay [12] concerns UO-31 renal.
The test system of assay [13] is TK-10 renal.
Assay [14] has as its system CAKI-1 renal.
In assay [15] the test system is A498 renal.
In assay [16] the test system is CCRF-CEM leukemia.
Assay [17] deals with MOLT-4 leukemia.
In assay [18] the test system is SNB-19 CNS.
In assay [19] the test system is ACHN renal.
The test system of assay [20] is EKVX NSCLC.

SMILES strings stand for the structures. Several values for one entry are separate records, joined by “and”; a condition that tells them apart may be missing. Equal values may be shown once. Compounds without any hit were thinned out: in the full panel of roughly 83,000, 20% have a hit.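 Method: cells in 96-well plates; compound added at one concentration; 48 h incubation; percent growth measured; values under 10 scored active.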 Where a structure was tested more than once in an assay, its records may differ in their call. Activity calls are given as the source filed them.

On to `O=C1OC2(c3ccccc31)c1ccc(O)c(O)c1Oc1c2ccc(O)c1O`, for which the growth is 94.5% (inactive) and 123% (inactive) in [1]; 102% (inactive) and 116% (inactive) in [2]; 101% (inactive) and 88.3% (inactive) in assay [3]; 104% (inactive) in assay [4]; 81% (inactive) and 89.2% (inactive) in assay [5]; 106% (inactive) and 100% (inactive) in assay [6]. Further, the growth in assay [7] was 108% (inactive) and 102% (inactive); in assay [8] it was 90.7% (inactive) and 103% (inactive); in [9] it was 112% (inactive) and 117% (inactive); in assay [10], 85.1% (inactive); in assay [11], 98.8% (inactive) and 103% (inactive); in assay [12], 90.2% (inactive) and 87.8% (inactive). For the same molecule, the growth in assay [13] was 105% (inactive) and 101% (inactive); in [14] it was 104% (inactive) and 114% (inactive); in assay [15] it was 114% (inactive) and 97.9% (inactive); in [16], 90.8% (inactive) and 110% (inactive); in assay [17], 95.4% (inactive) and 121% (inactive).

Consider `CCN(CC)CCNc1ccc(C)c2sc3ccccc3c(=O)c12` (tested in a mixture with another compound), for which the growth in assay [2] was 1.12% (active) and 10.8% (inactive); in assay [3], 25.6% (inactive) and 51% (inactive); in assay [18], 41.1% (inactive) and 26.3% (inactive); in assay [4], 18.4% (inactive) and 15.1% (inactive); in assay [5], 50.4% (inactive) and 35.3% (inactive); in assay [6], -85.6% (active) and -91.5% (active). Further, the growth in assay [7] is -68.8% (active) and -47.5% (active); in [8] it was -17% (active) and -40.3% (active); in assay [9], -3.67% (active) and -6.09% (active); in [10], 59.2% (inactive) and 86.4% (inactive); in assay [11] it was 35.1% (inactive) and 36.4% (inactive); in [13], 23.1% (inactive) and 50% (inactive). The growth in assay [14] was 22.4% (inactive) and 29.9% (inactive); in assay [15] it was 102% (inactive) and 75.7% (inactive); in assay [16], 55.7% (inactive) and 29.3% (inactive); in assay [17], 8.98% (active) and 26.9% (inactive).

For the molecule `Cc1c(Cl)cccc1NCN1C(=O)c2ccccc2C1=O`, the growth in assay [2] was 104% (inactive); in [3] it was 94.4% (inactive); in [18] it was 110% (inactive); in [4] it was 95.5% (inactive); in [5], 101% (inactive); in assay [6], 99.5% (inactive). Besides, the growth is 114% (inactive) in [7]; 97% (inactive) in assay [8]; 112% (inactive) in assay [9]; 103% (inactive) in assay [10]; 112% (inactive) in [11]; 82.8% (inactive) in assay [12]. The growth in assay [13] is 114% (inactive); in assay [19] it was 105% (inactive); in assay [14], 94.4% (inactive); in [15] it was 101% (inactive); in [16], 105% (inactive); in assay [17] it was 116% (inactive).

Take `Oc1c(Cl)cc(Cl)cc1Sc1cc(Cl)cc(Cl)c1O`: the growth in assay [2] was 66.2% (inactive) and 15.8% (inactive) and 108% (inactive); in assay [3], 97.2% (inactive) and 55.2% (inactive) and 100% (inactive); in assay [18] it was 43.4% (inactive) and -0.0882% (active) and 74.5% (inactive); in assay [4], 48.8% (inactive) and 8.95% (active) and 71.5% (inactive); in assay [5], 10.7% (inactive) and 1.87% (active) and 48% (inactive); in assay [6], 48% (inactive) and 51% (inactive). Besides, the growth in assay [7] is 19.1% (inactive) and -29% (active) and 50.2% (inactive); in assay [8], 80.7% (inactive) and 41.3% (inactive) and 96% (inactive); in assay [9], 58.3% (inactive) and 27.8% (inactive) and 95.3% (inactive); in assay [10], -21.7% (active) and -41% (active) and 79.7% (inactive); in assay [20], 50% (inactive) and 23.4% (inactive) and 89% (inactive); in assay [11] it was 26.8% (inactive) and -26.6% (active) and 72.8% (inactive). Besides, the growth in assay [13] was 46.9% (inactive) and -11.2% (active) and 87.2% (inactive); in assay [19], 15.2% (inactive) and 105% (inactive); in [14] it was 17.9% (inactive) and 11.7% (inactive) and 62.8% (inactive); in assay [15], 54.4% (inactive) and 42.3% (inactive) and 69.5% (inactive); in [16], 23.1% (inactive) and 9.78% (active) and 61.2% (inactive); in assay [17] it was 38.7% (inactive) and 16.2% (inactive) and 91% (inactive).

Regarding `S=C(S)N1CCCC1`, the growth is 76.7% (inactive) and 22.4% (inactive) in assay [2]; 113% (inactive) and 89% (inactive) in assay [3]; 99.1% (inactive) and 100% (inactive) in [18]; 85.1% (inactive) and 49% (inactive) in [4]; 84.7% (inactive) and 82.8% (inactive) in assay [5]; 79.7% (inactive) and 67.8% (inactive) in assay [6]. For the same molecule, the growth in assay [7] is 90.9% (inactive) and 105% (inactive); in [8], 108% (inactive) and 90.2% (inactive); in assay [9], 95.1% (inactive) and 107% (inactive); in assay [10], 98% (inactive) and 99.7% (inactive); in [20], 114% (inactive) and 99% (inactive); in [11], 96.4% (inactive) and 109% (inactive). For the same molecule, the growth in assay [12] was 88.3% (inactive) and 76.4% (inactive); in assay [13], 96.5% (inactive) and 96.3% (inactive); in assay [14], 124% (inactive); in [15], 72.5% (inactive) and 102% (inactive); in [16], 65.5% (inactive) and 70.7% (inactive); in assay [17] it was 98.7% (inactive) and 107% (inactive).

With `CC(=O)c1ccccc1O`, the growth is 107% (inactive) and 99.2% (inactive) and 111% (inactive) in [2]; 107% (inactive) and 93% (inactive) and 97.7% (inactive) in assay [3]; 102% (inactive) and 105% (inactive) and 94.1% (inactive) in [18]; 108% (inactive) and 98.7% (inactive) and 104% (inactive) in [4]; 102% (inactive) and 83.5% (inactive) and 91.7% (inactive) in assay [5]; 100% (inactive) and 102% (inactive) in assay [6]. Further, the growth is 101% (inactive) and 105% (inactive) in assay [7]; 100% (inactive) and 92.7% (inactive) and 103% (inactive) in assay [8]; 103% (inactive) and 91.7% (inactive) and 109% (inactive) in [9]; 107% (inactive) and 98.5% (inactive) and 111% (inactive) in [10]; 99.7% (inactive) and 108% (inactive) and 104% (inactive) in [20]; 98.1% (inactive) and 104% (inactive) and 98.7% (inactive) in assay [11]. Moreover, the growth is 80% (inactive) and 90.5% (inactive) and 68.1% (inactive) in assay [12]; 104% (inactive) and 95.9% (inactive) and 95.7% (inactive) in [13]; 92.5% (inactive) and 86.6% (inactive) in [15]; 107% (inactive) and 104% (inactive) and 101% (inactive) in assay [16]; 88.1% (inactive) and 91.6% (inactive) and 104% (inactive) in assay [17].

With `CC1CCCC(=O)O1` (stereo unspecified), the growth is 94.8% (inactive) and 99.7% (inactive) in assay [1]; 106% (inactive) and 99.8% (inactive) in assay [2]; 83.3% (inactive) and 95.6% (inactive) in assay [3]; 102% (inactive) and 104% (inactive) in assay [4]; 96.2% (inactive) and 95.1% (inactive) in assay [5]; 102% (inactive) and 108% (inactive) in [6]. Further, the growth in assay [7] is 109% (inactive) and 101% (inactive); in [8], 96.3% (inactive) and 97.2% (inactive); in [9], 99.5% (inactive) and 113% (inactive); in assay [10] it was 103% (inactive) and 107% (inactive); in [11] it was 111% (inactive); in assay [12], 92.8% (inactive) and 76.7% (inactive). Also, the growth was 103% (inactive) and 108% (inactive) in [13]; 99.2% (inactive) and 100% (inactive) in [19]; 110% (inactive) and 97.8% (inactive) in [15]; 111% (inactive) in assay [16]; 99.5% (inactive) and 106% (inactive) in [17].

With `Cc1n[nH]c(=O)n(/N=C\c2c[nH]c3ccccc23)c1=O`, the growth is 101% (inactive) in [2]; 84% (inactive) in assay [3]; 105% (inactive) in assay [18]; 98.8% (inactive) in assay [4]; 97.9% (inactive) in [5]; 102% (inactive) in assay [6]. In addition, the growth in assay [7] was 107% (inactive); in [8] it was 99.4% (inactive); in assay [9], 105% (inactive); in assay [10], 104% (inactive); in assay [20], 109% (inactive); in assay [11], 99.8% (inactive). Besides, the growth in assay [13] was 100% (inactive); in [19] it was 98.5% (inactive); in [15], 103% (inactive); in [16] it was 95.9% (inactive); in assay [17] it was 91.6% (inactive).

As for `O=c1c2ccccc2nc2n1Cc1nc3ccccc3c(=O)n1C2`, the growth was 90.9% (inactive) and 108% (inactive) in assay [1]; 111% (inactive) and 103% (inactive) in assay [2]; 86.6% (inactive) and 105% (inactive) in assay [3]; 105% (inactive) and 108% (inactive) in assay [4]; 98.6% (inactive) and 107% (inactive) in assay [5]; 95.3% (inactive) and 107% (inactive) in assay [6]. For the same molecule, the growth in [7] is 95.6% (inactive) and 98.9% (inactive); in [9], 97.8% (inactive) and 101% (inactive); in assay [10] it was 103% (inactive) and 119% (inactive); in [20] it was 90.9% (inactive) and 104% (inactive); in [11], 96.9% (inactive) and 102% (inactive); in [12] it was 81.2% (inactive) and 92.6% (inactive). Also, the growth in assay [13] was 107% (inactive) and 102% (inactive); in assay [19], 95.6% (inactive) and 102% (inactive); in [14] it was 93.5% (inactive); in assay [15] it was 93.9% (inactive) and 103% (inactive); in assay [16], 96.2% (inactive) and 112% (inactive); in assay [17], 99.4% (inactive) and 30.7% (inactive).
